# From PubChem BioAssay
# Only some compounds are listed: those with a hit (about 2.1% of all), similar ones and a draw of the others.
# FUS yeast rescue: rescues growth of FUS-expressing yeast; Potency, µM (series often up to 76.6 µM), actives largely listed as activators; S. cerevisiae FUS-expressing, growth rescue, OD600, 24 h; 390,000 compounds, 0.24% hits;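 also: plate controls were DMSO vehicle for no effect and reference control for full effect; nearly all actives have a fitted effect of over 55% in size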
#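 Yeast FUS proteinopathy model; galactose-induced FUS (2%), starting OD 0.005. Cpds in dilution series, 24hr, 30C, 99% humidity. Abs 600 nm growth. Pos ctrl CP55940 (top 92uM final); neg ctrl DMSO.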
# Abeta rescue: A-beta toxicity reversal in yeast; yeast expressing A-beta42, growth rescue, OD600, 48 h; response scale: 0% DMSO, 100% iron-clioquinol control; Potency, µM (doses to about 46.1 µM), most hits filed as activators; 410,000 compounds, 0.063% hits; AID 1347071; also: nearly all actives have a fitted effect of over 55% in size
#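 Growth rescue measured by 600 nm absorbance after 48 h yeast culture at 30 C with compound. Values normalized between DMSO and an equimolar ferric chloride plus clioquinol control.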
# aSyn rescue: alpha-synuclein toxicity inhibition in yeast; Yeast expressing alpha-synuclein, growth rescue, BacTiter-Glo, 24 h; Potency, µM (doses to about 46.1 µM), for the others: at the top dose growth rescue (activation), hits mostly activators; 370,000 compounds, 0.14% hits; AID 652106; also: % of control where 0% means no effect; nearly all actives have a fitted effect of over 65% in size
#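 Screening used galactose-induced yeast with toxic alpha-synuclein levels, exposed to compound for 24 hr at 30 deg C. Cell growth, read with BacTiter-Glo luminescence, gave the measured signal.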
# TDP-43 yeast inh: rescues yeast growth from TDP-43 toxicity. TDP-43 expressing yeast growth rescue, BacTiter-Glo, 24 h. Potency, µM (doses to about 46.1 µM), without a hit: at the highest dose growth rescue (activation), most hits filed as activators. 410,000 compounds, 1.8% hits. AID 652104; also: % of control where 0% means no effect; nearly all actives have a fitted effect of over 50% in size
#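 Luminescence from BacTiter-Glo reports growth of TDP-43-expressing yeast after 24 hr at 30 deg C with compound. Cells were raffinose-pregrown to mid-log, then seeded in galactose medium at OD600=0.02.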
# An asterisk follows results filed as active; i = inactive; u = inconclusive; x = not tested or not shown; [ ] = remark or other dose. Calls follow the shape of the dose curve; as a rule, active = well fitted curve in the direction sought with a large enough effect; inconclusive = small, poorly fitted or top-dose-only effect, or another doubt; inactive = no such curve, though single readings can be large; an effect the other way counts as inactive or inconclusive. Potency is read from the fitted curve at half-maximal effect.
SMILES,FUS yeast rescue,Abeta rescue,aSyn rescue,TDP-43 yeast inh
Cc1cc(N2CCN(c3ccccc3F)CC2)n2cnnc2n1,i,i,x,u
CCOc1ccccc1NC(=O)C(OC(=O)C1CC1)c1ccccc1 (stereo not drawn),i,u,-8.3%,-7.6%
Cc1cccc(N(CC(=O)Nc2ccc(Br)cc2)S(C)(=O)=O)c1C,i,i,x,u
CC(=O)NC1CCCCN(Cc2ccc(Cl)cc2)C1=O (stereo not drawn),i,x,x,x
Cn1c(/C=C/c2ccc(Cl)cc2)c([N+](=O)[O-])c(=O)n(C)c1=O,i,i,6.0%,17.8µM*
COC(=O)C1(C)CCCC2(C)c3cc(OC)ccc3C(=O)C(Br)C12 (stereo not drawn),u,i,-3.5%,25.1µM*
CCc1ccccc1NC(=O)CCS(=O)(=O)c1cccc2nonc12,i,i,x,8.8%
O=C(Cn1ncc2c(Cl)cccc21)NCc1cccc(Cl)c1,i,i,x,6.3%[9.22 µM]
O=C(NC1CCCCC1)c1ccc(-c2cn[nH]c2)c2ccoc12,i,i,-0.2%,22.4µM*
Cc1ccc(S(=O)(=O)N2CCCC(C(=O)NCc3ccco3)C2)cc1 (stereo not drawn),i,x,x,x
Cc1cc(N(C)Cc2ccccc2)n2nc(-c3ccc(C(C)(C)C)cc3)nc2n1,u,i,x,15.8µM*
COC(=O)c1sccc1S(=O)(=O)N(CC(=O)Nc1ccccc1C)c1ccc(Cl)cc1,31.6µM*,i,x,-9.6%
Cc1ccc(S(=O)(=O)NCCNc2ccc([N+](=O)[O-])cc2)cc1,i,i,12.3%,26.4%
Cc1cccc(-c2c(NC(=O)c3ccco3)oc3c(C)cccc3c2=O)c1,i,i,-3.4%,-10.1%
Cn1nc(C(=O)NCc2ccccc2)c2c1-c1ccccc1SC2,i,i,x,20µM*
CC1(C)Cc2c(c(N3CCOCC3)nc3snc(Br)c23)CO1,i,i,3.7%,15.8µM*
O=C(COc1ccc(Cl)cc1)NCC(c1ccco1)S(=O)(=O)c1ccc(F)cc1 (stereo not drawn),i,i,x,24.7%
Cc1cc(C)nc(Nc2cccc(C(F)(F)F)c2)n1,i,i,-13.0%,u
Cc1cc(C)nc(Nc2ccc(C)c([N+](=O)[O-])c2)n1,i,i,1.2%,20µM*
COC(=O)[C@H](Cc1ccccc1)NP(=O)(OC)[C@@H](C)NC(=O)OCc1ccccc1 (stereo partly drawn),i,x,x,x
CCOC(=O)[C@@]12CCCC3=C1N(CCC3)C(=O)[C@H]2CC(=O)N1CCOCC1,i,x,x,x
O=C(COC(=O)c1ccccc1)Nc1ccccc1Br,i,i,-0.3%,1.4%
Cc1ccc2nsnc2c1S(=O)(=O)N1CCN(C(=O)C2CCCO2)CC1 (stereo not drawn),i,i,22.4µM*,u
COc1cccc(NC(=O)CSC2=Nc3ccccc3C3=NC(CCC(=O)NCCc4ccccc4)C(=O)N23)c1 (stereo not drawn),i,i,x,0.0%
O=C(NCc1ccco1)c1ccc(-c2ccc(F)c(F)c2)c2ccoc12,i,i,1.1%,20µM*
SMILES,FUS yeast rescue,Abeta rescue,aSyn rescue,TDP-43 yeast inh
CCN(CC)c1ncnc2c1sc1nc(C)cc(C)c12,i,i,0.0%,22.4µM*
CCOC(=O)c1ccc(NC(=O)CSc2ccc3ccccc3n2)cc1,i,i,x,u
Cc1ccc2ccc3cc(C(=O)Nc4ccc(C)c(F)c4)nc3c2[nH]1,i,i,-23.7%,3.98µM*
O=C(O)c1ccc(NCCC2=CCCCC2)c([N+](=O)[O-])c1,i,i,0.7%,15.8µM*
COc1ccccc1NS(=O)(=O)c1ccc(-c2cnc(C3CC3)o2)cc1,i,i,26.9%,27.8%
Nc1nc(Nc2ccccc2Br)nc(C(F)(F)F)n1,i,i,-4.9%,17.8µM*
O=C(c1ccccc1)c1ccc(C(=O)N2CCN(c3ccccc3Cl)CC2)cc1,u,i,1.1%,11.2µM*
COc1ccc(CC(=O)Nc2sc3c(c2C(N)=O)CCCC3)cc1,i,i,-6.5%,-5.0%
S=c1[nH]nc(Cc2c[nH]c3ccccc23)o1,i,i,-19.2%,-3.4%
CC(C)(C)c1cc(C(=O)Nc2ccc(F)cc2)n(Cc2ccc(F)cc2)n1,i,u,-10.6%,20µM*
C(=Nc1ccc2ccccc2n1)c1ccccn1,x,x,2.2%,x
COc1ccc(Cn2c(C(=O)O)c(CNCCc3cc(OC)ccc3OC)c3ccc(C)cc32)cc1,28.2µM*,i,x,4.2%
O=C(OCCN1CCN(C2CN(Cc3cn(Cc4ccccc4Cl)nn3)S(=O)(=O)C2)CC1)c1cccs1 (stereo not drawn),i,x,x,x
O=C(Nc1nnc(-c2cccs2)o1)c1cccc(F)c1,i,11.2µM*,28.6%,12.6µM*
COc1cccc(NC(=O)CN(C)S(=O)(=O)c2cccs2)c1,i,i,x,u
COc1ccc(C/C(=N\O)c2ccc(OC)cc2)cc1,i,i,3.2%,14.1µM*
Cc1ccc(-c2nc(C)c(CCNC(=O)c3cccs3)s2)cc1,i,i,-19.3%,15.8µM*
Cc1[nH]c2ccc(C(=O)N3CCN(c4cccc(Cl)c4)CC3)cc2c1C,u,i,20µM*,u
CN=C1NC(=O)/C(=C\c2cc(C)n(-c3ccccc3F)c2C)S1,i,x,x,x
CCN1C(=O)[C@H]2[C@@H](c3ccc(C)cc3)N3C(=O)N(c4cccc(Br)c4)C(=O)[C@@]3(Cc3ccccc3)[C@H]2C1=O,35.5µM*,i,-2.2%,-10.3%
OC(c1ccc(F)c(F)c1)c1nc(-c2cccc(F)c2)cs1 (stereo not drawn),i,i,19.6%,22.4µM*
CC(=O)Nn1cnc2c(c1=O)C1(CCCC1)Cc1ccccc1-2,i,i,-1.1%,2.1%
O=C(/C=C\c1ccc2c(c1)OCO2)NC1CC(=O)N(c2cccc(F)c2)C1 (stereo not drawn),i,i,x,18.3%
COc1cc2nc(N3CCCCC3)nc(NC3CCN(Cc4ccccc4)CC3)c2cc1OC,x,x,-2.4%,x
NC(=O)[C@@H]1CC2(CC(c3cccc(NC(=O)CC(c4ccccc4)c4ccccc4)c3)=NO2)CN1C(=O)c1ccc(Cl)cc1 (stereo partly drawn),28.2µM*,i,-0.1%,-9.4%
Cc1ccc(C(=O)N2CCN(c3cccc(C)c3C)CC2)o1,i,i,5.2%,12.6µM*
CCn1cc(S(=O)(=O)c2ccc(C)cc2)c(=O)c2cc(OC)ccc21,i,i,-5.8%,-0.1%
c1csc(CSc2nnc3sc4ccccc4n23)c1,i,i[9.22 µM],-0.6%,14.1µM*
O=C(/C=C/c1ccc(F)cc1)c1ccccc1Br,x,i,u,15.8µM*
COc1ccc(-n2c(=O)c(CCC(=O)N(C)Cc3ccccc3C)nc3ccccc32)cc1,i,i,0.4%,0.0%
